The text below walks through data of PubChem BioAssay AID1851 (National Center for Advancing Translational Sciences (NCATS), 2009).

Screen size: about 16,000 compounds; about 5,800 (36%) were called active. Not shown: some 23% with an inconclusive outcome. Calls come from the whole dose curve; as a rule, active = well fitted curve in the direction sought with a large enough effect; inconclusive = small, poorly fitted or top-dose-only effect, or effect the other way; inactive = no such curve, though single readings can be large or run the other way. Some of the results follow. Where a structure was tested more than once in an assay, its records may differ in their call.
% is set by controls: 0 for no effect and ±100 for the full control effect.

In this assay the target is Cytochrome P450 2C19 (Homo sapiens) (UniProt P33261). The assay is described as follows: Cytochrome panel assay with activity outcomes. To be noted: recombinant CYP, pro-luciferin dealkylation, luminescence, p450-cyp2c19; series mostly up to 57.1 µM; activity, negative = inhibition: at the top concentration.
Chain of Cytochrome P450 2C19 (Homo sapiens) (P33261 whole entry, looked up): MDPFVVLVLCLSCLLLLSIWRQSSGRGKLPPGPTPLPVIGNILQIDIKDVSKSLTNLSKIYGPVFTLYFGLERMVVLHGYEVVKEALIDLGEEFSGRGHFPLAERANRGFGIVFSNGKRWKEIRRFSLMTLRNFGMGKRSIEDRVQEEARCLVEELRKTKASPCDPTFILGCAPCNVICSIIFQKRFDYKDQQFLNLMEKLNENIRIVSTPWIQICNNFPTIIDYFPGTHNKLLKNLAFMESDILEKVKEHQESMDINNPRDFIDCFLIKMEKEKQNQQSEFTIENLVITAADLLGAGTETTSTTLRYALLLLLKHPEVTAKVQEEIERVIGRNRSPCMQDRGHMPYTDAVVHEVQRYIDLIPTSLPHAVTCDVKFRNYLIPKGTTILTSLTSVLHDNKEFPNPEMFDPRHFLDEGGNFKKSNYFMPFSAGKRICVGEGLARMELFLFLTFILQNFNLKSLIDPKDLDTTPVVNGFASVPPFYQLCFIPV
As to `Cc1cc(Nc2ccccc2)nc(N)n1`, the “activity, negative = inhibition” value was -10.5% (inactive).
For orientation: AC50 means the concentration at which the activity in the assay is half-maximal. `CCN(/C=N/c1sc2c(c1C#N)CCCCC2)CC`: the AC50 was 1.26 µM (active).
In the case of `CCCOc1ccc(-c2nc(N)n[nH]2)cc1`, the “activity, negative = inhibition” value was -29.8% (inactive).
For `CCC(=O)NC(=S)Nc1ccc(NC(=O)COc2ccc(Cl)cc2Cl)cc1`, the AC50 is 2.82 µM (active).
`CC(C)[C@](N)(C(=O)O)c1ccccc1`: the activity, negative = inhibition was 11.6% [at 11.4 µM] (inactive).
As to `O=C(N/C(=C\c1cccnc1)C(=O)N1CCOCC1)c1cccc(Br)c1`, the “activity, negative = inhibition” value is -4.28% (inactive).
Consider `C[C@H]1C[C@H]2[C@H]3CCC4=CC(=O)C=C[C@@]4(C)[C@]3(F)[C@H](O)C[C@]2(C)[C@@]1(O)C(=O)COP(=O)(O)O`, for which the activity, negative = inhibition was 18.4% [at 11.4 µM] (inactive).
Same read-out and setting: to `COc1ccc(-c2nc(N)c3ncn([C@H]4O[C@@H](CO)[C@@H](O)[C@@H]4O)c3n2)cc1` belongs 31.6% [at 11.4 µM] (inactive).
On to `COc1ccccc1NC(=O)C(C/C=C(\C)Cl)C(C)=O` (stereo not given), for which the concentration at half-maximal activity (AC50) was 3.55 µM (active).
On the same count and under the same terms, then `CCNC(=O)COC(=O)c1cc(-c2ccc(OC)cc2)nc2ccccc12`, with 11.2 µM (active); and `O=C(NCc1ccccc1)c1onc(CSc2ccc(F)cc2)c1C(=O)NCCCN1CCOCC1`, with 12.6 µM (active).
As to `CCNC(=S)NNC(=O)CCn1c2ccccc2c2ccccc21`, the AC50 is 5.01 µM (active).
In the case of `COc1cccc([C@H]2Oc3ccc(OC)cc3/C(=N\O[C@@H]3O[C@H](COC(C)=O)[C@H](OC(C)=O)[C@H](OC(C)=O)[C@H]3OC(C)=O)[C@@H]2O)c1`, the activity, negative = inhibition is 14.8% [at 11.4 µM] (inactive).
Still for that read-out and setting: to `CCn1c(O)c(/C=N/N=C2CCCC2)c2ccc(C3=NNC(=O)CC3)cc21` belongs -24.3% (inactive); to `CCOc1ccc(C2C(C(=O)O)c3ccccc3C(=O)N2CCN2CCOCC2)cc1` (stereo not given), 2.08% (inactive).
`CCCc1nnc(SCC(=O)N2CCCCC2)n1CCCOC`: the “activity, negative = inhibition” value was -6.08% (inactive).
Still for that read-out and setting: then `CNc1c2c(nn1C)CCCC2`, with -23.5% (inactive); and `CN1CC[C@@]2(CCCN(C(=O)c3cccc(F)c3)C2)C1`, with -21.2% (inactive).
As for `CCOc1cc(-c2noc(N)c2C#N)cc(OCC)c1OCC`, the AC50 was 15.8 µM (active).
Still for that read-out and setting: to `S=C(NCc1ccco1)N1CCN(Cc2ccco2)CC1` belongs 15.8 µM (active).
As for `C[C@@H](C(=O)NCc1ccc(S(C)(=O)=O)cc1)[C@@H]1C[C@@]1(C)[C@@H](NC(=O)OCc1ccccc1)c1ccccc1`, the AC50 was 1.26 µM (active).
Still for that read-out and setting: then `CSc1nsc(SC)c1NC(=O)Nc1ccccn1`, with 7.94 µM (active).
As for `Cc1ccc(-n2c(=O)c3sccc3n(CC(=O)NCc3ccco3)c2=O)cc1F`, the “activity, negative = inhibition” value is 28.2% (inactive).
Turning to `COc1ccccc1NC(=O)Cn1cncc1-c1ccc([N+](=O)[O-])cc1`, the “activity, negative = inhibition” value is -18.7% (inactive).
`CCCCc1ccc(NC(=S)NCc2cccs2)cc1`: the AC50 is 3.55 µM (active).
On the same count and under the same terms, to `C/C(=N\NC(=O)COc1ccc([N+](=O)[O-])cc1)C(C)(C)C` belongs “inactive”; to `Fc1ccccc1OCCCCSc1ncccn1`, 3.98 µM (active).
For `COc1cccc(-c2cncnc2NCc2cccnc2)c1`, the concentration at half-maximal activity (AC50) was 0.316 µM (active).
With `Cc1ccc(-n2[nH]c(C)c(C=Nc3ccc4[nH]c(=O)[nH]c4c3)c2=O)cc1C`, the “activity, negative = inhibition” value is -6.05% (inactive).
Turning to `Cc1cccc(CNc2ccnc(-c3ccccc3CN(C)C)n2)c1`, the “activity, negative = inhibition” value was -33.5% (inactive).
Still for that read-out and setting: then `CNc1ccnc(-c2ccccc2OC)n1`, with -16.3% (inactive).
As to `CCCn1nc(C(=O)NCC(C)(C)N2CCOCC2)c2ccccc2c1=O`, the AC50 was 17.8 µM (active).
In the case of `O=C(O)CCc1ccc(-c2ccccc2)[nH]1`, the “activity, negative = inhibition” value is -7.89% [at 11.4 µM] (inactive).
`O=c1/c(=C\c2ccc(O)cc2)sc2n1C(c1ccccc1)C(c1ccccc1)=NN=2` (stereo not given): the AC50 was 1.58 µM (active).
As for `CCOC(=O)CCN1C(=O)[C@H]2[C@H]3[C@H](O)[C@H](O)C/C(=N/OC[C@@H](O)COCc4ccco4)[C@@H]3CC[C@@H]2C1=O`, the activity, negative = inhibition was 40.5% [at 11.4 µM] (inactive).
Same read-out and setting: to `C=CCN1C(=NC(=O)CC)SC2CS(=O)(=O)CC21` (stereo not given) belongs -1.43% (inactive); to `CC[C@H](NC(C)C)[C@H](O)c1ccc(O)c(O)c1`, -17.7% (inactive).
In the case of `O=C(O)CCC(O)=C1S(=O)(=O)OCCOS1(=O)=O`, the activity, negative = inhibition was 3.76% [at 11.4 µM] (inactive).
Still for that read-out and setting: then `CN1CCN(c2ncc3nc(-c4cc(F)cc(F)c4)c(=O)n(C4CC4)c3n2)CC1`, with 0.372% (inactive); and `[Cu].[O-]/N=C1/C(=[OH+])Nc2ccccc21.[O-]Nc1c(O)[nH]c2ccccc12`, with 2.58% [at 11.4 µM] (inactive).
As for `CN(C)C(=O)c1ccc(-c2ccc3ncnc(N(C)C)c3c2)cc1`, the “activity, negative = inhibition” value is -35.4% (inactive).
With `COc1ccccc1CN1CCCC2(CCN(C(=O)c3csnn3)CC2)C1`, the “activity, negative = inhibition” value is 10.3% (inactive).
Consider `O=C1CCCC=C1[C@@H](O)C1CCCCC1`, for which the activity, negative = inhibition was 19.2% [at 11.4 µM] (inactive).
For the compound `CC(C)(C)c1ccc(CN(Cc2ccco2)Cc2nnnn2C2CCCC2)cc1`, the AC50 is 2.24 µM (active).
Still for that read-out and setting: to `O=C1C(SCCO)=C(SCCO)C(=O)c2ccccc21` belongs 0.0794 µM (active).
In the case of `C[C@@](N)(Cc1ccc(O)c(O)c1)C(=O)O`, the “activity, negative = inhibition” value was -4.51% [at 25.6 µM] (inactive).
The same measure, in the same setting: then `Cc1cnc(CNc2ccnc(-c3ccccc3C)n2)cn1`, with -27.8% (inactive).
As for `Nc1ccc(S(=O)(=O)NC(=O)c2ccccc2)cc1`, the “activity, negative = inhibition” value is 6.33% [at 25.6 µM] (inactive).
`c1ccc(CCSc2nccn2-c2ccccc2)cc1`: the AC50 is 1.26 µM (active).
Same read-out and setting: then `O=C(NCCCCc1ccccc1)C1CC(c2ccccc2[N+](=O)[O-])=NO1` (stereo not given), with 7.08 µM (active).
In the case of `COCCNc1ncncc1-c1c(C)noc1C`, the “activity, negative = inhibition” value was -39% (inactive).
With `Cc1nc(SC2CC(=O)N(c3ccc([N+](=O)[O-])cc3)C2=O)nc2c1CCCC2` (stereo not given), the AC50 is 4.47 µM (active).
Regarding `COc1cccc(-c2cc(C(=O)Nc3cccc(O)c3)no2)c1`, the AC50 is 3.16 µM (active).
As for `Cc1cc(C)c(-c2cc([C@H](C)O/N=C3/[C@H]4OC4[C@@H](O)[C@H]4[C@H]3CCn3c(=O)n(-c5ccccc5)c(=O)n34)on2)c(C)c1` (stereo not given in full), the activity, negative = inhibition was -40% [at 11.4 µM] (inactive).
The same measure, in the same setting: to `Cc1cc(CC(=O)O)n(C)c1C(=O)c1ccc(Cl)cc1` belongs -13.8% [at 25.6 µM] (inactive).
Regarding `CCCCCC1=C2CNC(C)(C(=O)OC)C=C2C(C)C1=O` (stereo not given), the AC50 is 20 µM (active).
Regarding `COc1ccc(C(OCCN2CCC[C@@H](C(=O)O)C2)(c2ccc(OC)cc2)c2ccc(OC)cc2)cc1`, the “activity, negative = inhibition” value was -12.7% (inactive).
Still for that read-out and setting: to `C[C@@H](N=C(N)N)C(=O)O` belongs 36.5% [at 11.4 µM] (inactive).
Regarding `COc1cc(N=c2ssnc2Cl)cc(OC)c1OC`, the AC50 is 1.12 µM (active).
With `Cc1noc(C)c1-c1ccc2ncnc(NCc3ccccc3)c2c1`, the AC50 is 7.94 µM (active).
`COc1cc(OC)cc(C(=O)Nn2cc(C(=O)N3CCN(C)CC3)c3ccccc3c2=O)c1`: the “activity, negative = inhibition” value was -11.9% (inactive).
For the compound `COc1ccccc1NC(=O)[C@H](COCc1ccccc1)NC(=O)OC(C)(C)C`, the AC50 was 3.55 µM (active).
In the case of `O=C(O)/C(=C/c1c(C(=O)O)[nH]c2cc(Cl)cc(Cl)c12)c1ccccc1`, the “activity, negative = inhibition” value is -13.2% (inactive).
Take `O=c1c(-c2cccc(F)c2)nc2cncnc2n1Cc1ccccc1Cl`: the AC50 was 0.794 µM (active).
The same measure, in the same setting: to `COc1ccc(O[C@H]2C=C[C@@H](c3ccccc3)O[C@H]2COC(=O)CC/C(C)=N\O[C@@H](C)CN2CCCc3nc(C)c(C)cc32)cc1` belongs 3.16 µM (active).
Take `CC(=O)N1N=C(c2cccc([N+](=O)[O-])c2)OC1c1ccccc1Cl` (stereo not given): the AC50 is 2.82 µM (active).
On the same count and under the same terms, to `O=C(COc1ccc(Br)cc1)N1CCC(c2ccccc2)C1` (stereo not given) belongs 1.12 µM (active); to `Cc1ccccc1-c1cc(C(=O)Nc2nc3c(s2)CCCC3)c2ccccc2n1`, 4.47 µM (active).
As to `CC(=O)NCCc1c(Cc2ccccc2)[nH]c2ccccc12`, the AC50 was 25.1 µM (active).
Regarding `CCCCNC(=S)NNC(=O)CCn1nc(C)c(Br)c1C`, the AC50 was 11.2 µM (active).
Still for that read-out and setting: then `COc1ccccc1-c1cncnc1NCCc1cnc[nH]1`, with 0.0794 µM (active).
On to `CN1/C(=C\C(=O)COC(=O)Cn2nnc(-c3ccccc3)n2)C(C)(C)c2ccccc21`, for which the AC50 is 11.2 µM (active).
Still for that read-out and setting: to `CN1CCN(NC(=O)CN2C(=O)/C(=C/c3c(Cl)cccc3Cl)SC2=S)CC1` belongs 4.47 µM (active); to `CN(C)c1ccc(-c2cncnc2Nc2ccccc2)cc1`, 0.316 µM (active).
Turning to `CCOc1c2ccc(C(=O)NCc3cc(C(F)(F)F)cc(C(F)(F)F)c3)cc2nn1C`, the half-maximal activity concentration (AC50) is 28.2 µM (active).
The same measure, in the same setting: to `CC(NC(=O)CCSc1nc(-c2ccco2)cc(C(F)(F)F)n1)c1ccccc1` (stereo not given) belongs 1.41 µM (active).
Turning to `COc1ccc(C(=O)N2CCC3(CCCN(Cc4ccccc4OC)C3)CC2)cc1`, the “activity, negative = inhibition” value is -4.97% (inactive).
For the compound `Cc1cnc(CNc2ccnc(-c3c(C)noc3C)n2)cn1`, the “activity, negative = inhibition” value is 17.1% (inactive).
For `Cc1cccc(CNc2ncncc2-c2cccnc2)c1`, the AC50 is 10 µM (active).
As to `COc1cccc(=O)c2c(C)n(-c3cc(C)cc(C)c3)c(C)c12`, the AC50 was 1 µM (active).
As for `Cc1ccc(C2/C(=C(/O)c3ccc(Cl)cc3)C(=O)C(=O)N2CC2CCCO2)o1` (stereo not given), the “activity, negative = inhibition” value is -16.5% (inactive).
Regarding `COc1ccc(NC(=O)N2CC[C@@]3(CCCN(C(=O)c4cc(C(F)(F)F)cc(C(F)(F)F)c4)C3)C2)cc1`, the “activity, negative = inhibition” value is -14.2% (inactive).
Take `CO[C@@H]1COC(=O)C/C=C\[C@@H](C)[C@@H]2C=C[C@H](O)[C@@H](COC(=O)CCC[C@H]1C)O2`: the activity, negative = inhibition was -8.99% [at 11.4 µM] (inactive).
Same read-out and setting: then `CC(=O)OC[C@@H]1O[C@@H](O/N=C2/C[C@@H](O)[C@@H](O)[C@@H]3[C@@H]4C(=O)N([C@@H](C)c5ccccc5)C(=O)[C@H]4CC[C@H]23)[C@H](OC(C)=O)[C@H](OC(C)=O)[C@@H]1OC(C)=O`, with -3.3% [at 11.4 µM] (inactive).
As for `Cn1c(=O)n2n(c1=O)[C@H]1[C@H](O)[C@H]3O[C@@H]3/C(=N/OC[C@@H](O)COCc3ccco3)[C@@H]1CC2`, the activity, negative = inhibition was -21.1% [at 11.4 µM] (inactive).
In the case of `Cc1cccc(N2CCN(C(=O)CCCn3c(=S)[nH]c4cc5c(cc4c3=O)OCO5)CC2)c1C`, the concentration at half-maximal activity (AC50) is 2.82 µM (active).
On to `CC(=O)Nc1ccc2c(c1)/C(=C/c1ccc([N+](C)(C)C)cc1)c1ccccc1-2`, for which the activity, negative = inhibition is -19.5% [at 11.4 µM] (inactive).
For `O=C(Nc1ccccc1)N1CC2(CCN(C(=O)c3ccco3)CC2)C1`, the “activity, negative = inhibition” value was 10.4% (inactive).
On to `CCN(C(=S)Nc1ccccc1F)C1CCCCC1`, for which the AC50 was 3.98 µM (active).
With `COCCN(C(=O)Nc1ccc(OC)cc1OC)C1CCN(C(C)=O)CC1`, the “activity, negative = inhibition” value is -21.1% (inactive).
With `FC(F)(F)c1ccc(N2CCOCC2)c(Nc2nc3ccccc3n3cnnc23)c1`, the concentration at half-maximal activity (AC50) is 3.55 µM (active).
On the same count and under the same terms, then `O=C(COC(=O)c1ccccc1Nc1cccc(C(F)(F)F)c1)NCc1ccco1`, with 2 µM (active).
As for `CN(C)c1ncc2ncc(=O)n(Cc3ccc(F)cc3)c2n1`, the AC50 was 3.16 µM (active).
For the compound `C[C@@H](CN1CCC(Cc2ccccc2)CC1)[C@H](O)c1ccc(O)cc1`, the “activity, negative = inhibition” value was 15.6% (inactive).
Turning to `Cc1cc(C)c(C(N)=O)c(SCC(=O)c2ccc(Cl)cc2)n1`, the AC50 is 8.91 µM (active).
Same read-out and setting: then `CN(CCc1ccc(Cl)c(Cl)c1)C[C@@H](O)COc1ccc(NS(C)(=O)=O)cc1`, with 2 µM (active).
As to `CCOCCCn1cnc2c(c1=O)c1nc3ccccc3nc1n2-c1ccccc1`, the AC50 entry is “inactive”.
With `Cc1ccc(CSc2nnc([C@@H]3CCCN3)o2)cc1`, the AC50 is 7.08 µM (active).
Still for that read-out and setting: then `CC(C)c1ccc(NC(=O)N(CCc2nc3ccccc3[nH]2)C2CCCC2)cc1`, with 7.08 µM (active); and `CN(NC(=O)NN)c1ncc(C(F)(F)F)cc1Cl`, with 10 µM (active).
